This is an account of results in the supplement of paper PMC6953052.

The structures appear in SMILES notation. Values joined by “and” are separate entries in the source; they are usually repeats but may differ in a detail not shown here. Equal entries are not always repeated. ± gives the standard deviation of the averaged measurements. Whole data set: some 1,700 compounds, median “fraction of GFP-LC3-positive cells (≥5 vesicles/cell)” near 0.43, cut for the highest 2% near 0.81. Only a selection was taken, and the highest values are over-represented in it overall.

The assay relates to CbCln3 Δex7/8/Δex7/8 GFP-LC3 cerebellar neuronal cells. The assay can be described thus: fraction of GFP-LC3-positive cells (≥5 vesicles/cell); higher = more autophagosome accumulation. The method in brief:
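Wild-type or mutant CbCln3 cerebellar cells stably expressing GFP-LC3 were plated at 2 × 10^3 per well in 384-well plates and received ~50 nL of compound in DMSO by pin transfer, in duplicate, for 24 h at 33 °C. Hoechst 33342 and LysoTracker Red were added for the last 30 min, after which cells were fixed in 3.2% PFA and three fields per well were imaged at 10×. CellProfiler counted GFP-LC3 vesicles per cell, and out-of-focus images were excluded. The reported value is the fraction of cells reaching a vesicle-count cutoff of 5 or more, averaged over duplicates.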
Regarding `CN(C(=O)C(Cl)Cl)c1ccc(OC(=O)c2ccco2)cc1` [Diloxanide furoate], the “fraction of GFP-LC3-positive cells” value came out at 0.372.
As for `Cl.c1ccc2c(c1)CCCC2C1=NCCN1` (stereo not drawn) [Tetrahydrozoline hydrochloride], the “fraction of GFP-LC3-positive cells” value turned out to be 0.357.
Then `CC(C)C[C@H](NC(=O)[C@H]1CCCN1C(=O)OCc1ccccc1)C(=O)NCC(=O)NO`, with 0.442; and `Cn1cc(C2=C(c3cn(CCCSC(=N)N)c4ccccc34)C(=O)NC2=O)c2ccccc21`, with 0.854 ± 0.15.
Then `CN(C)CCCn1cc(C2=C(c3c[nH]c4ccccc34)C(=O)NC2=O)c2ccccc21`, with 0.583 and 0.599.
Regarding `CN(C)CCC=C1c2ccccc2C=Cc2ccccc21.Cl` [Cyclobenzaprine hydrochloride], the “fraction of GFP-LC3-positive cells” value stood at 0.513.
In the case of `CC[C@]1(O)C[C@@H]2CN(CCc3c([nH]c4ccccc34)[C@@](C(=O)OC)(c3cc4c(cc3OC)N(C)[C@H]3[C@@](O)(C(=O)OC)[C@H](OC(C)=O)[C@]5(CC)C=CCN6CC[C@]43[C@@H]65)C2)C1.O=S(=O)(O)O` [vinblastine] it was 0.848; in that of `CC/C=C\C/C=C\C/C=C\CCCCCCCCCCCC(=O)O`, 0.417.
Consider `CC/C=C\C/C=C\C/C=C\CCCCCCCCCCCC(=O)O` [Docosatrienoic acid (22:3 n-3)], for which the “fraction of GFP-LC3-positive cells” value was 0.541.
With `CC/C=C\C/C=C\C/C=C\CCCCCCCCCCCC(=O)O` [Docosatrienoic acid (22:3 N-3)], the “fraction of GFP-LC3-positive cells” value came out at 0.466.
For `CC[N+](C)(C)c1cccc(O)c1.[Cl-]` [Edrophonium chloride], the “fraction of GFP-LC3-positive cells” value is 0.407.
In the case of `CC(C)NNC(=O)c1ccncc1.O=P(O)(O)O` [Iproniazide phosphate] it was 0.489; in that of `CNCCCN1c2ccccc2CCc2ccccc21.Cl` [Desipramine hydrochloride], 0.486; in that of `CN(C)CCOC(C)(c1ccccc1)c1ccccn1.O=C(O)CCC(=O)O` (stereo not drawn) [Doxylamine succinate], 0.314.
For the compound `O=C(NCC1CCCCN1)c1cc(OCC(F)(F)F)ccc1OCC(F)(F)F` (stereo not drawn), the “fraction of GFP-LC3-positive cells” value was 0.524.
With `c1ccc2[nH]c(-c3cscn3)nc2c1` [Tiabendazole], the “fraction of GFP-LC3-positive cells” value is 0.326.
In the case of `CC[C@H]1[C@@H]2C=C[C@@H]3[C@H]4C/C=C\C(=O)NCCC[C@@H]5NC(=O)C(=C5O)C(=O)CC[C@@H]4C[C@@H]3[C@H]2C[C@H]1C` [Ikarugamyin] it was 0.921; in that of `CCCCCCCC/C=C\CCCCCCCC(=O)NCCc1ccc(O)c(O)c1` [Oleoyl dopamine], 0.611; in that of `CCCCC/C=C\C=C\C(O)CCCCCCCC(=O)O` (racemic), 0.29.
For `CCOC(=O)[C@H](CCc1ccccc1)N[C@@H](C)C(=O)N1CCC[C@H]1C(=O)O.O=C(O)/C=C\C(=O)O` [Enalapril maleate], the “fraction of GFP-LC3-positive cells” value was 0.395.
Then `CCCCC[C@H](O)/C=C/C=C/C=C/[C@H](O)C/C=C\CCCC(=O)O` [8(R),15(S)-DiHETE all trans], with 0.298; and `CC[N+](CC)(CC)CCC(O)(c1ccccc1)C1CCCCC1.[Cl-]` (stereo not drawn) [Tridihexethyl chloride], with 0.44.
Then `CCCCCCCCCCCCCCCCOC[C@H](COP(=O)([O-])OCC[N+](C)(C)C)OC(=O)NC`, with 0.4228 ± 0.0025; and `NC(=O)N/N=C/c1ccc([N+](=O)[O-])o1` [Nitrofural], with 0.493; and `CCC1NC(=O)c2cc(S(N)(=O)=O)c(Cl)cc2N1` (stereo not drawn) [Quinethazone], with 0.417.
In the case of `CN(C)CCCSC(=N)N.Cl.Cl` [Dimaprit dihydrochloride] it was 0.45.
Turning to `Nc1nc(=O)[nH]cc1F` [Flucytosine], the “fraction of GFP-LC3-positive cells” value was 0.296.
As for `Cl.Clc1ccccc1CN1CCc2sccc2C1` [Ticlopidine hydrochloride], the “fraction of GFP-LC3-positive cells” value worked out at 0.403.
Then `CN[C@H]1CC[C@@H](c2ccc(Cl)c(Cl)c2)c2ccccc21` [Sertraline], with 0.311; and `Oc1ccc(-c2nc(-c3ccc(F)cc3)c(-c3ccncc3)[nH]2)cc1`, with 0.524 and 0.566.
For `N=C(N)NCCC[C@H](NC(=O)[C@@H]1CCCN1C(=O)[C@H](N)Cc1ccccc1)C(=O)CCl`, the “fraction of GFP-LC3-positive cells” value was 0.502.
In the case of `CCCC[C@@H](C=O)NC(=O)[C@H](CC(C)C)NC(=O)[C@H](CC(C)C)NC(C)=O` it was 0.93; in that of `CSCC[C@@H](C=O)NC(=O)[C@H](CC(C)C)NC(=O)[C@H](CC(C)C)NC(C)=O`, 0.448; in that of `CC(=O)N[C@@H](CC(C)C)C(=O)N[C@@H](CC(C)C)C(=O)N[C@H](C=O)CCCNC(=N)N` [Leupeptin], 0.392.
In the case of `CCOC(=O)/N=c1/c[n+](N2CCOCC2)[n-]o1` [Molsidomine] it was 0.473.
Take `CCC[C@@H]1C[C@@H](C(=O)N[C@@H]([C@H]2O[C@H](SC)[C@H](O)[C@@H](O)[C@@H]2O)[C@@H](C)O)N(C)C1.Cl` [Lincomycin hydrochloride]: the “fraction of GFP-LC3-positive cells” value stood at 0.505.
For `CS(=O)(=O)c1ccc([C@@H](O)[C@@H](CF)NC(=O)C(Cl)Cl)cc1` [Florfenicol], the “fraction of GFP-LC3-positive cells” value was found to be 0.355.
In the case of `CN(C)c1ccc(/C=C2\C(=O)Nc3ccccc32)cc1`, the “fraction of GFP-LC3-positive cells” value is 0.441 and 0.394.
Then `COC(=O)Nc1nc2cc(C(=O)c3cccs3)ccc2[nH]1` [nocodazole], with 0.612; and `COC(=O)Nc1nc2cc(C(=O)c3ccccc3)ccc2[nH]1` [Mebendazole], with 0.9.
Regarding `CC(C(=O)O)c1cccc(C(=O)c2ccccc2)c1` (stereo not drawn) [Ketoprofen], the “fraction of GFP-LC3-positive cells” value worked out at 0.499.
In the case of `O=C(O)c1ccc2nc(-c3ccccc3)c(-c3ccccc3)nc2c1` it was 0.507; in that of `CC(C(=O)O)c1ccc(C(=O)c2cccs2)cc1` (stereo not drawn) [Suprofen], 0.46; in that of `COC(=O)Nc1nc2cc(C(=O)c3cccs3)ccc2[nH]1` [Nocodazole], 0.916.
In the case of `Cc1cc(C2CCCCC2)n(O)c(=O)c1.NCCO` [Ciclopirox ethanolamine] it was 0.809; in that of `Cc1cc(=O)n(-c2ccccc2)n1C` [Antipyrine], 0.36; in that of `CC(C)COCC(CN(Cc1ccccc1)c1ccccc1)N1CCCC1` (stereo not drawn), 0.621.
Take `CCCCC[C@H](O)/C=C/C=C\C/C=C\C/C=C\CCCC(=O)O`: the “fraction of GFP-LC3-positive cells” value was determined as 0.405 ± 0.089.
